# Laboratory results from PubChem BioAssay (NCI).
# Several values for one entry are separate records, joined by “and”; a condition that tells them apart may be missing. Equal entries are not always repeated. About 83,000 compounds went through this panel and 20% of them were active in at least one assay; those are over-represented in the sample as a whole.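 Note: values are percent growth. 100 is the growth of untreated cells, values between 100 and 0 indicate rising inhibition; between -100 and 0 indicates cell death.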 Activity calls are given as the source filed them. Rule for the calls: active = growth percent below 10; inactive = the rest.
# Key:
# Experiment in all cases: NCI-60 one-dose screen, 48 h (100 = growth as untreated, 0 = no growth, -100 = all killed)
# Details in all cases: 10 µM unless noted
# [1] = system: NCI-H23 lung
# [2] = system: NCI-H226 lung
# [3] = system: NCI-H322M lung
# [4] = system: HOP-62 NSCLC
# [5] = system: NCI-H460 lung
# [6] = system: HOP-92 NSCLC
# [7] = system: NCI-H522 lung
# [8] = system: A549/ATCC NSCLC
# [9] = system: 786-0 renal
# [10] = system: COLO 205 colon
Structure (SMILES),growth [1],growth [2],growth [3],growth [4],growth [5],growth [6],growth [7],growth [8],growth [9],growth [10]
N[C@H](C(=O)O)[C@@H]1CC(Cl)=NO1,22.8% [20 µM] (inactive),38.1% [20 µM] (inactive),37.2% [20 µM] (inactive),26.1% [20 µM] (inactive),7.07% [20 µM] (active),63.6% [20 µM] (inactive),25.4% [20 µM] (inactive),19.1% [20 µM] (inactive),24.2% [20 µM] (inactive),33.5% [20 µM] (inactive)
COC(=O)c1nc(=S)[nH]c(C(=O)OC)c1C(=O)c1ccccn1,45.8% (inactive),9.58% (active),56.5% (inactive),40% (inactive),38.6% (inactive),47.9% (inactive),61.8% (inactive),107% (inactive),26.7% (inactive),21.1% (inactive)
O[C@H]1[C@H]2c3cc4c(cc3CN3CCC(=C[C@@H]1O)[C@H]23)OCO4,15.3% (inactive),15.3% (inactive),18.5% (inactive),26.5% (inactive),18.4% (inactive),-3.91% (active),25% (inactive),19.1% (inactive),31.9% (inactive),9.67% (active)
NC1=CC(=O)c2ccccc2C1=O,40.2% (inactive),91.7% (inactive),97% (inactive),80.9% (inactive),89.8% (inactive),91.4% (inactive),89.4% (inactive),75.9% (inactive),105% (inactive),104% (inactive)
CN(C)c1ccc(N=Nc2cccc3ccccc23)cc1,84.3% (inactive),63.5% (inactive),94.4% (inactive),85.7% (inactive),92.7% (inactive),74% (inactive),95% (inactive),89.8% (inactive),100% (inactive),87.2% (inactive)
CCN(CC)CCOc1ccc(-c2nc3cc(Cl)ccc3s2)cc1,-53.6% (active),65.2% (inactive),28.3% (inactive),-66.6% (active),-64.6% (active),19.3% (inactive),-39.5% (active),-1.04% (active),29.5% (inactive),-73.9% (active)
Cn1c2c(c3ccccc31)CCN1C[C@@H]3CCCC[C@H]3C[C@@H]21,14.4% (inactive),32.3% (inactive),6.3% (active),40.7% (inactive),0.684% (active),33.4% (inactive),6.33% (active),23.1% (inactive),-12.7% (active),-59.2% (active)
CC(=Nc1ccc(N(C)C)cc1)c1ccccc1,66.4% (inactive),59.3% (inactive),66.5% (inactive),54.2% (inactive),34.2% (inactive),30.8% (inactive),64.7% (inactive),45.2% (inactive),74.5% (inactive),13.2% (inactive)
CC(C)(C)c1ccc(O)c(C2CCCCC2)c1,98% (inactive),104% (inactive),105% (inactive),107% (inactive),107% (inactive),96.6% (inactive),83.6% (inactive),95.9% (inactive),99.8% (inactive),103% (inactive)
O=C(O)C1C2CC3C(OC(=O)C31)C2Br (stereo not given),103% (inactive) and 95.4% (inactive),88.3% (inactive) and 90.7% (inactive),101% (inactive) and 106% (inactive),92.8% (inactive) and 99.4% (inactive),98.3% (inactive) and 100% (inactive),91% (inactive) and 94.2% (inactive),72.9% (inactive) and 95.6% (inactive),79.6% (inactive) and 101% (inactive),105% (inactive) and 99% (inactive),97.1% (inactive) and 103% (inactive)
Cc1cc2nc(CS)[nH]c2cc1C,97.1% (inactive),93.1% (inactive),76.4% (inactive),92.7% (inactive),93% (inactive),88.9% (inactive),74.7% (inactive),94.2% (inactive),81.6% (inactive),90.3% (inactive)
